# Laboratory results from PubChem BioAssay AID1117362 (Southern Research Institute, 2015).
# Screen size: about 3,600 compounds; about 100 (2.8%) were called active.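 Rule for the calls: active = inhibition above 30% at one or more concentrations, seen consistently on every test date; inconclusive = results that disagree between repeat test dates; inactive = the rest.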 The list is a sample of the results.
# Test: GST-antibody interaction or FRET quenching – biochemical, TR-FRET, artefact control for Vif-APOBEC3G degradation inhibitor project, dose response (AID 1117362);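 note: biotinylated GST protein used in place of GST-Vif 1-94 and biotin-A3G peptide; detects fluorescence quenchers or blockers of GST binding to anti-GST antibody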
# Details: TR-FRET counter screen, biotin-GST/anti-GST signal; series mostly up to 100 µM; inhibition: at the top concentration
SMILES,inhibition,IC50
COc1ccc2[nH]c3c4c(ccc3c2c1)C(=O)C=CC4=O,5.16% (inactive),
CCOC(=O)N1CCN(C(=O)c2ccc3c(SCC(=O)O)c4c(nc3c2)CCC4)CC1,6.29% (inactive),
COc1ccccc1NC(=O)CSc1nnc(Cc2cc(=O)[nH]c(=O)[nH]2)n1-c1ccccc1,4.67% (inactive),
COC(=O)c1ccc(COc2ccccc2/C=C(\C#N)C(=O)Nc2c(C)cc(C)cc2C)cc1,-3.51% (inactive),
O=C(CCN1C(=O)/C(=C/c2cccs2)SC1=S)NC1=NCCS1,3.86% (inactive),
Cc1cc(C(=O)CSc2nnc(-c3ccco3)o2)c(C)n1Cc1ccco1,0.59% (inactive),
O=C(NCCc1c[nH]c2ccccc12)c1ccc(S(=O)(=O)NCc2ccco2)cc1,-1.73% (inactive),
Cn1nc(-c2ccc(Cl)cc2)c2cc(C(=O)N3CCN(c4ccccc4)CC3)sc21,-21.1% (inactive),
O=C(c1cc(-c2ccco2)on1)N1CCN(c2ccccc2)CC1,-4.83% (inactive),
CCOc1cccc(CNCCNC(=O)c2nonc2N)c1,-2.13% (inactive),
O=S(=O)(Nc1nccs1)c1ccc(Nc2nnc(-c3ccccc3)c3ccccc23)cc1,-2.36% (inactive),
COC(=O)C(C)Sc1nnc(Cc2cc(=O)[nH]c(=O)[nH]2)n1-c1cc(C)ccc1C (stereo not drawn),0.66% (inactive),
CC(=O)OC1COC(n2ccc3ccccc32)C(OC(C)=O)C1OC(C)=O (stereo not drawn),2.58% (inactive),
COCCCNC(=O)/C(C#N)=C/c1ccc(OCC(=O)O)c(OC)c1,5.26% (inactive),
COc1ccc2[nH]c(=O)c(CN(Cc3ccco3)C(c3nnnn3Cc3ccccc3)C(C)C)cc2c1 (stereo not drawn),8.05% (inactive),
O=C(Nc1ccccc1)C1=C(O)CC(c2ccco2)CC1=Nc1ccccc1 (stereo not drawn),-0.44% (inactive),
O=C1NC(=S)N/C1=C/c1ccc(-c2c(Br)cc([N+](=O)[O-])cc2Br)o1,11.7% (inactive),
Cc1cccc(C)c1NC(=O)CSc1nnc(-c2ccco2)c(-c2ccco2)n1,4.93% (inactive),
O=C(O)C1Nc2c(C(=O)N3CCOCC3)cccc2C2C=CCC12 (stereo not drawn),0.78% (inactive),
COc1ccc(Nc2ccc(OC)cc2)cc1,20.4% (inactive),
COC(=O)C1=C(C)NC(=O)/C1=C\c1cccs1,-11.6% (inactive),
CC1(c2ccc3noc(-c4ccccc4)c3c2)OCCO1,2.44% (inactive),
COc1ccccc1C1C=C(c2ccc(C)cc2)Nc2nnnn21 (stereo not drawn),-0.76% (inactive),
CCOc1ccc(NCC2CCOC(C)(C)C2)cc1 (stereo not drawn),9.47% (inactive),
COc1ccc(CCNC(=O)CN2CCCc3ccccc32)cc1OC,18.5% (inactive),
CCOC1(OCC)N=C(N)C2(C#N)C(c3cccc(OC)c3OC)C12C#N (stereo not drawn),5.56% (inactive),

SMILES,inhibition,IC50
CCCCn1c(=NC(=O)c2cccnc2)c(C#N)cc2c(=O)n3cccc(C)c3nc21,11.7% (inactive),
O=C(c1ccco1)N1CCN(C(c2ccccn2)c2nnnn2C2CCCC2)CC1 (stereo not drawn),5.15% (inactive),
Cc1onc(-c2c(F)cccc2Cl)c1C(=O)Nc1nnc(C2CC2)s1,16.8% (inactive),
COc1ccc2c(c1)c(=O)oc1cc(OCC(=O)N3CCC(C)CC3)ccc12,-4.74% (inactive),
COc1cccc(-n2c(Cc3cc(=O)[nH]c(=O)[nH]3)nnc2SCC(=O)NC2CCCC2)c1,-1.98% (inactive),
CCOc1ccc2[nH]c(=O)c(CN(Cc3ccco3)C(=O)c3ccc(Br)cc3)cc2c1,-4.7% (inactive),
CC1(C)CCCN(C(=O)c2coc(=O)c(Br)c2)C1,1.09% (inactive),
CCOc1cc(CNc2ccc(O)cc2)ccc1OCc1ccc(Cl)cc1Cl,-7.67% (inactive),
Cc1ccc(C)c(-n2c(Cc3cc(=O)[nH]c(=O)[nH]3)nnc2SC(C)C)c1,3.25% (inactive),
CCOc1ccc(-n2c(Cc3cc(=O)[nH]c(=O)[nH]3)nnc2SCC(=O)NC2CCCC2)cc1,0.17% (inactive),
COc1ccc(-c2nc3oc4cc(OC)ccc4c(=O)c3c(=O)n2Cc2ccco2)cc1,-0.8% (inactive),
O=C(CCCCCN1C(=O)CCC1=O)Nc1ccc(Cl)c(C(F)(F)F)c1,3.39% (inactive),
CC1(C)OC(=O)C(=C2CCCN2)C(=O)O1,2.43% (inactive),
O=C(Cc1ccccc1)NC(Nc1ccccc1)C(Cl)(Cl)Cl (stereo not drawn),-1.08% (inactive),
CC(=O)c1cccc(NC(=O)CN2C(=O)NC3(CCCCCCC3)C2=O)c1,5.93% (inactive),
CCCCC(=O)NC(=S)Nc1cc(C(=O)O)ccc1Cl,2.22% (inactive),
CCOC(=O)Cc1cc(=O)n2[nH]c(C)cc2n1,-1.93% (inactive),
COC(=O)CCCC(=O)Nc1c(F)c(F)c(F)c(F)c1F,-2.58% (inactive),
COCCNc1nnc(SC(C)C(=O)Nc2ccc(-c3nc4ccc(C)cc4s3)cc2)s1 (stereo not drawn),-10.4% (inactive),
Cc1cc(C(=O)CSc2nnnn2C)c(C)n1CCc1ccc(Cl)cc1,5.37% (inactive),
COc1ccc(NC(=S)NCCc2ccccc2OC)c(OC)c1,-8.17% (inactive),
CNC(=O)[C@@H]1C[C@H]1[C@@H](NC(=O)OCc1ccccc1)c1ccccc1,2.14% (inactive),
CCC(=O)N1N=C(c2ccc(NS(C)(=O)=O)cc2)CC1c1ccc(C)cc1 (stereo not drawn),1.76% (inactive),
C=CCOC(=O)C1=C(C)NC(SCC(=O)Nc2ccccc2)=C(C#N)C1c1ccco1 (stereo not drawn),-0.21% (inactive),
CCOC(=O)C1=C(c2ccccc2)N=c2s/c(=C\c3ccco3)c(=O)n2C1c1cccs1 (stereo not drawn),0.16% (inactive),
CCOC(=O)c1c(C)oc2c1c(C=NCc1ccccn1)c(O)c1ccccc12,21.7% (inactive),

SMILES,inhibition,IC50
Cc1cc(S(=O)(=O)N(Cc2ccccn2)Cc2ccco2)ccc1-n1cnnn1,4.56% (inactive),
COC(=O)\C(C(C)=O)=C(/C=C/C=C/C=C/N(C)C)N(C)C,-3.51% (inactive),
CCc1ccccc1NC(=O)c1cccc(NC(=O)/C=C/c2ccco2)c1,-3.66% (inactive),
COCCNC(=O)c1ccc(CS(=O)(=O)c2c(Cl)cccc2Cl)o1,4.28% (inactive),
CCOC(=O)c1cnn2c(N)c(C#N)nnc12,6.25% (inactive),
O=C(Nc1ccn(-c2ccccc2)n1)c1ccccc1Br,-3.02% (inactive),
CC(C)(C)OC(=O)N(Cc1ccccc1)Cc1cccc(OCc2cccc(NC(=O)c3ccccc3)c2)c1,1.79% (inactive),
CSc1nc(N(CCO)CCO)c2sc3nc(-c4ccco4)c4c(c3c2n1)CCC4,1.7% (inactive),
Cc1nc2cc(N=NC3=C(O)CCCC3=O)ccc2s1,26.2% (inactive),
c1cncc(-c2csc(NCc3ccco3)n2)c1,3.94% (inactive),
COc1ccc(OC)c(C2C(C(=O)Nc3ccc(F)cc3)=C(C)Nc3nc(CCCO)nn32)c1 (stereo not drawn),-2.07% (inactive),
CCOC(=O)Cn1nnnc1C(C(C)C)N(Cc1cc2c(C)cc(C)cc2[nH]c1=O)C1CCCC1 (stereo not drawn),2.05% (inactive),
Cc1ccc(-n2c(C)cc(C(=O)OCC(=O)N(CC(C)C)C3CCS(=O)(=O)C3)c2C)cc1 (stereo not drawn),3.83% (inactive),
O=C(O)c1ccc(Cl)c2c1C1C=CCC1C(c1ccccn1)N2 (stereo not drawn),8.39% (inactive),
COc1ccc(-n2c(Cc3cccn3C)nnc2SCC(N)=O)cc1,7.71% (inactive),
COc1cccc(C(C#N)N2CCCCC2)c1O (stereo not drawn),0.26% (inactive),
Cc1cc(C(=O)COC(=O)c2cc(O)c3ccccc3c2O)c(C)n1CC1CCCO1 (stereo not drawn),6.11% (inactive),
COC(=O)COc1ccc(S(=O)(=O)Nc2cc(OC)ccc2OC)cc1,5.91% (inactive),
O=C(COC(=O)c1c2c(nc3ccccc13)/C(=C\c1ccco1)CC2)NC1CCCC1,7.73% (inactive),
COC(=O)C1=C(C)NC(=O)/C1=C\c1cc(C)n(-c2ccccc2C)c1C,0.71% (inactive),
CCN1CCN(C2=NC(=O)/C(=C/c3ccc(C)o3)S2)CC1,8.23% (inactive),
C=CC(=O)N1C/C(=C/c2ccc(F)cc2)C(=O)/C(=C\c2ccc(F)cc2)C1,0.46% (inactive),
COc1ccc(C2=CC(c3ccc(Cl)cc3)n3cnnc3N2)cc1OC (stereo not drawn),-9.19% (inactive),
O=C(O)Cc1ccc(N=Nc2c(O)c(C(=O)O)cc3ccccc23)cc1,-2.75% (inactive),
O=C(NC1CCC(C(=O)O)CC1)OCc1ccccc1 (stereo not drawn),1.11% (inactive),
C/C(N)=C(/C#N)C(=O)CSc1nnc(NC(C)C)s1,18.7% (inactive),

SMILES,inhibition,IC50
O=C(Nc1ccc(F)cc1)C(c1ccccc1)N1CCN(S(=O)(=O)c2ccc3ccccc3c2)CC1 (stereo not drawn),-1.89% (inactive),
c1ccc2c(c1)CCCN2Cc1nnc2n1CCCCC2,18% (inactive),
CCOC(=O)c1cc2cc(F)ccc2nc1C,-1.31% (inactive),
CC(/C=N/n1c(-c2ccncc2)n[nH]c1=S)=C\c1ccco1,7.56% (inactive),
C=CCn1c(O)c(C(CC)=NCCN2CCOCC2)c(=O)[nH]c1=O,1.31% (inactive),
Cn1cccc1C(=O)NC(=O)COC(=O)CC12CC3CC(CC(Br)(C3)C1)C2,4.29% (inactive),
FC(F)(F)c1cc(-c2ccco2)nc(NCc2cccnc2)n1,-1.65% (inactive),
Cc1noc(/C=C/c2ccco2)c1S(=O)(=O)N1CCC(C(=O)N2c3ccccc3CC2C)CC1 (stereo not drawn),-2.34% (inactive),
Cc1cc(C(=O)CSc2nnc(-c3ccccc3)n2Cc2ccc3c(c2)OCO3)c(C)n1C,-0.57% (inactive),
Cc1ccc(NC(=O)CN(C)C(=O)c2cccc(-n3cccc3)c2)cc1,1.89% (inactive),
CC/C(=C\C(=O)c1ccncc1)Nc1ccc(O)cc1,20.5% (inactive),
O=C(O)C1Nc2c(Cl)cc(Cl)c(Cl)c2C2C=CCC12 (stereo not drawn),2.36% (inactive),
N#C/C(=C\c1ccc([N+](=O)[O-])o1)C(=O)Nc1ccc(F)cc1,-4.89% (inactive),
O/N=C1\CCC\C1=C/c1ccco1,1.01% (inactive),
C[c-]1[c-](C)[c-](C)[c-](C)[c-]1C.[Fe].c1cc2nccc(N3CCCC3)[c-]2c1 (stereo not drawn),,28 µM (active)
O=C(/C=C/c1ccco1)NC(=S)Nc1ccccc1N1CCOCC1,4.93% (inactive),
CC(=O)Nc1ccc(S(=O)(=O)NCCSCc2ccco2)cc1,-6.34% (inactive),
CC(=C/c1ccco1)/C=N/NC(=O)Cc1cccn1C,1.17% (inactive),
COC(=O)CSc1nnc(CNC(=O)Cc2ccccc2)n1C,-1.09% (inactive),
O=C(NCc1ccccn1)c1coc(=O)c(Br)c1,-1.46% (inactive),
CN(CC(=O)Nc1cccc(F)c1)C(=O)c1cccc(-n2cccc2)c1,-2.98% (inactive),
CC(C)n1c(=NC(=O)c2ccco2)c(C#N)cc2c(=O)n3ccccc3cc21,7.91% (inactive),
O=C1C2C3CCCC3=C3CCCC3C2C(=O)N1c1ccccc1 (stereo not drawn),5.45% (inactive),
Cc1cc(NC(=O)CCNS(=O)(=O)c2cc(Br)cnc2N)ccc1Br,5.53% (inactive),
CCc1cc(=O)n2[nH]c(C)c(-c3ccccc3OC)c2n1,-1.39% (inactive),
